SMILES strings stand for the structures. Inconclusive results are not listed. Entries that show only a call come without a potency. The source made the active and inactive calls. Calls come from the whole dose curve; as a rule, active = well fitted inhibition curve with a large enough effect; inconclusive = small, poorly fitted or top-dose-only effect; inactive = flat fitted curve, though single readings scatter.

The test system of this assay is MCC-26. Nature of the assay: qHTS assay to identify novel small-molecules to repurpose for Merkel cell carcinoma treatment (AID 1296009). Note: nearly all actives have a fitted effect of over 60% in size. The conditions noted are these: MCC and control cell lines, CellTiter-Glo viability, 72 h; series mostly up to 46 µM. In a few lines:
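Luminescence from CellTiter-Glo, read 10 min after addition at room temperature, reported viability following a 72 hr, 37 degree celsius treatment with NPC or MIPE compounds in titration; values normalized to plate controls.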
For orientation: Quantitative high-throughput screening tests each substance at several concentrations.
As for `CN(C)c1ccc(C2Nc3ccc4ccccc4c3C3=C2C(=O)CC(C)(C)C3)cc1Br` (stereo not given), the Potency entry is “inactive”.
`COc1ccc2nc(S(=O)Cc3ncc(C)c(OC)c3C)[nH]c2c1` (stereo not given): the Potency entry was “inactive”.
Take `Fc1ccc(Cl)cc1-c1nc(Nc2ccncc2)c2nccnc2n1`: the Potency entry was “inactive”.
The value for `CS(=O)(=O)Oc1ccc2c(NC(N)=O)c(C(=O)c3ccc(Cl)cc3Cl)oc2c1` was “inactive”.
The value for `Cc1cccc(-c2nn(C(=S)Nc3ccccc3)cc2-c2ccnc3ccccc23)n1` was “inactive”; that for `CCC(C)n1ncn(-c2ccc(N3CCN(c4ccc(OC[C@H]5CO[C@](Cn6cncn6)(c6ccc(Cl)cc6Cl)O5)cc4)CC3)cc2)c1=O` (stereo not given in full) was “inactive”; that for `NC(=O)c1ccc(I)c([N+](=O)[O-])c1` was “inactive”.
With `Nc1ncnc2nc(-c3ccc(N4CCOCC4)nc3)cc(-c3cccc(Br)c3)c12` the entry was “inactive”; with `COc1ccc(-c2c(-c3ccc(O)cc3O)n[nH]c2C)cc1`, “inactive”; with `Cc1c(CCOc2ccc(C(=O)O)cc2)c2cc(Cl)ccc2n1C(c1ccccc1)c1ccccc1`, “inactive”.
Turning to `Cc1ccnc(NS(=O)(=O)c2ccc(NC(=O)Nc3ccc(S(=O)(=O)Nc4nccc(C)n4)cc3)cc2)n1`, the Potency result is “inactive”.
On to `C[C@]12CC[C@H](O)CC1=CC[C@@H]1[C@H]2CC[C@]2(C)C(c3cccnc3)=CC[C@H]12`, for which the Potency result is “inactive”.
Regarding `OC(CN1CCC(Cc2ccc(F)cc2)CC1)c1ccc(Cl)cc1` (stereo not given), the Potency entry is “inactive”.
For `NC(=O)c1cnccn1`, the Potency entry is “inactive”.
As to `NC(=O)C1CCCc2c1[nH]c1ccc(Cl)cc21` (stereo not given), the Potency entry is “inactive”.
Take `NC(=O)c1ccc(-c2nc(-c3ccc4c(c3)OCO4)c(-c3ccccn3)[nH]2)cc1`: the Potency result is “inactive”.
For the compound `CC[C@@H](C)[C@H](NC(=O)[C@H](CC1CCCCC1)NC(=O)c1ccno1)C(=O)N1CCC2(CCc3ccccc32)CC1`, the Potency entry was “inactive”.
On to `CCCn1c(=O)c2[nH]c(C34CC5CC3C[C@@H](C5)C4)nc2n(CCC)c1=O`, for which the Potency entry was “inactive”.
As to `Cc1ccc(N(CC2=NCCN2)c2cccc(O)c2)cc1`, the Potency entry was “inactive”.
With `CCN(c1ccccc1)c1cc(NC)[n+](C)c(C)n1` the entry was “inactive”; with `COc1ccc(COc2cc3oc(=O)c4cc(C(C)O)ccc4c3cc2OC)cc1` (stereo not given), “inactive”; with `C[C@@H]1CN(Cc2ccc(F)cc2)[C@@H](C)CN1C(=O)c1cc2c(C(=O)C(=O)N(C)C)cn(C)c2cc1Cl`, “inactive”.
Consider `C[C@]1(c2nc3c(C(N)=O)cccc3[nH]2)CCCN1`, for which the Potency entry was “inactive”.
The value for `COCCNCCCn1c(C(=O)CF)c(-c2ccc(C)cc2)c2c(N)ncnc21` was “inactive”; that for `Cc1cn[nH]c1` was “inactive”; that for `Cc1n[nH]c(C)c1Cc1sc2c(c1C(=O)N1C[C@H](O)CO1)c(=O)n(C)c(=O)n2CC(C)C` was “inactive”.
With `CNC(=O)c1ccc(N2C(=S)N(c3ccc(C#N)c(C(F)(F)F)c3)C(=O)C2(C)C)cc1F` the entry was “inactive”; with `O=C(C1CC1)N1CC[C@@H](Cn2c(-c3ccc(-c4ccc5occc5c4)cc3)nc3cnccc32)C1`, “inactive”; with `COc1ccccc1-c1cccc(-c2c(O)c3cc(C#N)c(Cl)cc3[nH]c2=O)c1`, “inactive”.
With `O=C(O)[C@@H](c1ccc(OCc2ccc3ccccc3n2)cc1)C1CCCC1` the entry was “inactive”.
As to `O=S(=O)(N=Cc1c(O)ccc2ccccc12)c1cccs1`, the Potency result was “inactive”.
The value for `CCCc1nn(C)c2c(=O)[nH]c(-c3cc(S(=O)(=O)N4CCN(C)CC4)ccc3OCC)nc12` was “inactive”; that for `NNCCc1ccccc1` was “inactive”.
The value for `COc1ccc(CC2=NN3C([C@@H](CCc4ccccc4)[C@@H](C)O)=NC(C)C3C(=O)N2)cc1OC` (stereo not given in full) was “inactive”; that for `Nc1cccc(S(=O)(=O)N2CCCN(S(=O)(=O)c3ccc4c(c3)OCCO4)CC2)c1` was “inactive”.
